Data from PubChem BioAssay AID2221 (Broad Institute, 2009).
Out of some 290,000 compounds screened, about 2,200 (0.76%) were called active. No stated cut-off is given here; in the data, active means inhibition above about 30%; inconclusive means no clear call, values can overlap the other calls; inactive means below that. This excerpt belongs to a sample that is enriched for actives.

target: Protein RecA (Mycobacterium tuberculosis (strain ATCC 25618 / H37Rv)) (UniProt P9WHJ3); assay: Mtb RecA intein splicing inhibitors, primary screen, biochemical, fluorescence, HTS (AID 2221); details: cell-free RecA intein splicing, stronger effect = higher value, concentration not given here;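 further: 0% = vehicle wells and 100% = reference inhibitor control wells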
Sequence (P9WHJ3 whole entry, looked up): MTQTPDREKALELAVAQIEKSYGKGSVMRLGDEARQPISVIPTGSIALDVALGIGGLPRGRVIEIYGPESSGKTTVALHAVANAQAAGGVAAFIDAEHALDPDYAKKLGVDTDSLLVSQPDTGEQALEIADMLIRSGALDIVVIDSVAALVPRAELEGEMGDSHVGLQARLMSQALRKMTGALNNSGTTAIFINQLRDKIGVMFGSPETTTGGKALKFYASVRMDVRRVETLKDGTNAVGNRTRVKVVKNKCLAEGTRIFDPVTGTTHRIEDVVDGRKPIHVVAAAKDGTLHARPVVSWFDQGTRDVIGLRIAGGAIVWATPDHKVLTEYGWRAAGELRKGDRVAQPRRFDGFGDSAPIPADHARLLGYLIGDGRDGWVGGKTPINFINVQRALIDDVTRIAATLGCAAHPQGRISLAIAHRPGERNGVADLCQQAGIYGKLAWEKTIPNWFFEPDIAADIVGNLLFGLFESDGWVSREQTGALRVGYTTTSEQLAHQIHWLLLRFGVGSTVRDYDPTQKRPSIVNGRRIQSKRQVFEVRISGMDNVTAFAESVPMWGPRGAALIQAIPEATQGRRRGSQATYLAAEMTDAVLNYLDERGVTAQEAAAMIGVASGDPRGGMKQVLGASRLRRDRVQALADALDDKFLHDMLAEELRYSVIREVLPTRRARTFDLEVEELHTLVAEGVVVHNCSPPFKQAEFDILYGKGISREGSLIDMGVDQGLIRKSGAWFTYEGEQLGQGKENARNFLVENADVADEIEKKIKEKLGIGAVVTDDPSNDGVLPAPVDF

Compound | inhibition
CCOC(=O)c1cc(S(=O)(=O)NCCc2ccc(OC)c(OC)c2)cn1C | -0.521% (inactive)
O=C1Nc2cc(C(=O)N3CCC(N4CCCCC4)CC3)ccc2S/C1=C\c1ccccc1 | 1.2% (inactive)
Cc1cc(C)n2nc(CNS(=O)(=O)c3c(F)c(F)c(F)c(F)c3F)nc2n1 | 33% (active)
CCCCOC(=O)CNc1nnc(SCC(=O)OCC)[nH]c1=O | 77.5% (active)
Cc1c(-c2ccccc2)nc(N)c(C#N)c1-c1cccs1 | -1.05% (inactive)
CCOC(=O)c1c(C)nc(-c2ccccc2)nc1NC(=O)C(C)C | -0.631% (inactive)
S=C(NCC1COc2ccccc2O1)Nc1ccc(Br)cc1 (stereo not given) | 2.68% (inactive)
Cc1ccc(NC(=O)N2CCSc3ccccc32)cc1 | -0.155% (inactive)
Cc1nc(CNS(=O)(=O)c2cc([N+](=O)[O-])ccc2C)cs1 | -3.48% (inactive)
CN(c1ccccc1)c1ccc([N+](=O)[O-])c2nonc12 | 63.5% (active)
CCC(C)[C@H](NC(=O)N1CCn2c1nc1ccccc12)C(=O)NCc1ccc(OC)cc1 (stereo not given in full) | 2.07% (inactive)
COc1ccc(Nc2ncc(F)c(N3CCOCC3)n2)cc1 | -0.77% (inactive)
Cc1ccc(C(=O)COC(=O)CCN2C(=O)C3C4CC(C(Br)C4Br)C3C2=O)cc1 (stereo not given) | 1.16% (inactive)
CC1(C)CC(=O)C(N=Nc2ccc(S(=O)(=O)N3CCCCCC3)cc2)=C(O)C1 | -0.925% (inactive)
O=C(CCCN1C(=O)/C(=C\c2ccccc2)SC1=S)Nc1ccccc1O | -1.47% (inactive)
Cc1ccc(C(=O)N/N=C/c2cccc3ccccc23)cn1 | 0.625% (inactive)
O=C(CCN1C(=O)/C(=C/c2cccs2)SC1=S)NNC(=O)c1cccc(O)c1 | -2.74% (inactive)
O=S(N1CCCCCC1)C12CC3CC(CC(C3)C1)C2 (stereo not given) | -0.132% (inactive)
O=C1C=CC(=O)N1c1ccc(N2CCCCC2)cc1 | 3.11% (inactive)
O=C(Nc1n[nH]c(C(F)(F)F)n1)c1cccs1 | 51.9% (active)
COc1ccc(-c2ccc(CCC(=O)O)n2NC(=O)c2ccc(C(C)(C)C)cc2)cc1 | 3.63% (inactive)
CCC(c1nnnn1Cc1ccco1)N(CCc1ccccc1)Cc1cc2ccc(OC)cc2[nH]c1=O (stereo not given) | 16.5% (inactive)
C#CCN1C(=O)C(O)(CC(=O)c2cc(OC)ccc2OC)c2ccccc21 (stereo not given) | 2.4% (inactive)
CCOC(=O)CSc1nc(C)c(Oc2ccc(Cl)cc2Cl)c(=O)[nH]1 | 1.85% (inactive)
Cc1ccc(N(Cc2cc(=O)[nH]c3ccccc23)C(=O)CCl)cc1 | 69.5% (active)
NCCCC[C@@H]1NC(=O)[C@H](CCC(=O)O)NC(=O)c2cc([N+](=O)[O-])cc(I)c2NCC[C@@H](C(N)=O)NC1=O | 0.579% (inactive)
CSc1nnc(NC(=O)c2nc(S(=O)(=O)Cc3ccc(C)cc3)ncc2Cl)s1 | 82.8% (active)
Cc1ccc(NC(=O)CSc2nnc(CNC(=O)c3ccccc3F)o2)cc1 | -1.52% (inactive)
CCc1ccc2nc(Nc3ncc(C(C)=O)c(C)n3)nc(C)c2c1 | 1.55% (inactive)
Cc1cccc(OC(C)C(=O)N2CCc3ccccc3C2)c1 (stereo not given) | 0.662% (inactive)
